Experimental data reported in the supplement of paper PMC6555819.

Key:
Test in all cases: PBM binding z-score (relative to random genomic background probes); higher = stronger binding; sequences stand for … in GC…GCGATTGACAGCGTAGAATGAAGG
[1] = test system: FXR:RXRa (NR concentration 270 nM, RXRa partner concentration 90 nM)
Method in brief: (§1)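 Each nuclear receptor dimer, without ligand, was incubated for 1 h on custom Agilent 4×180K protein-binding microarrays. Binding was detected with antibodies against each partner (one per run), and scanned fluorescence was regression-normalized. The binding z-scores are referenced to random human genomic background probes.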

[2] = test system: LXRa:RXRa (NR concentration 270 nM, RXRa partner concentration 90 nM)
Method in brief: as §1

[3] = test system: LXRa homodimer (NR concentration 270 nM)
Method in brief: as §1

[4] = test system: LXRb:RXRa (NR concentration 270 nM, RXRa partner concentration 90 nM)
Method in brief: as §1

[5] = test system: LXRb homodimer (NR concentration 270 nM)
Method in brief: as §1

[6] = test system: PPARa:RXRa (NR concentration 270 nM, RXRa partner concentration 90 nM)
Method in brief: as §1

[7] = test system: PPARg:RXRa (NR concentration 180 nM, RXRa partner concentration 90 nM)
Method in brief: as §1

[8] = test system: PPARg:RXRa 270nM:90nM, anti-RXR (NR concentration 270 nM, RXRa partner concentration 90 nM)
Method in brief: as §1

[9] = test system: PPARg:RXRa 30nM:10nM, anti-RXR (NR concentration 30 nM, RXRa partner concentration 10 nM)
Method in brief: as §1

[10] = test system: PPARg:RXRa 90nM:30nM, anti-RXR (NR concentration 90 nM, RXRa partner concentration 30 nM)
Method in brief: as §1

[11] = test system: PPARg:RXRa DBDmut IVT, anti-RXR (DBD mutation: RXRa K156A/R161A, NR concentration 270 nM, RXRa partner concentration 90 nM)
Method in brief: as §1

[12] = test system: PPARg:RXRa IVT, anti-PPARg (NR concentration 270 nM, RXRa partner concentration 90 nM)
Method in brief: as §1

[13] = test system: PPARg DBDmut IVT, anti-PPARg (DBD mutation: PPARg1 K132A/R137A, NR concentration 270 nM)
Method in brief: as §1

[14] = test system: PPARg homodimer (NR concentration 180 nM)
Method in brief: as §1

[15] = test system: PXR:RXRa (NR concentration 270 nM, RXRa partner concentration 90 nM)
Method in brief: as §1

[16] = test system: PXR homodimer (NR concentration 270 nM)
Method in brief: as §1

[17] = test system: RARa:RXR (NR concentration 270 nM, RXRa partner concentration 90 nM)
Method in brief: as §1

[18] = test system: RARa homodimer (NR concentration 270 nM)
Method in brief: as §1

[19] = test system: RARb:RXRa (NR concentration 270 nM, RXRa partner concentration 90 nM)
Method in brief: as §1

Sequence	PBM binding z-score [1]	PBM binding z-score [2]	PBM binding z-score [3]	PBM binding z-score [4]	PBM binding z-score [5]	PBM binding z-score [6]	PBM binding z-score [7]	PBM binding z-score [8]	PBM binding z-score [9]	PBM binding z-score [10]	PBM binding z-score [11]	PBM binding z-score [12]	PBM binding z-score [13]	PBM binding z-score [14]	PBM binding z-score [15]	PBM binding z-score [16]	PBM binding z-score [17]	PBM binding z-score [18]	PBM binding z-score [19]
ATATGTAGGTTAGGGTGATTCAGAAAGTAGGGAA	1.37	1.32	0.569	1.83	1.47	3.62	5.4	4.45	2.06	3.62	6.7	6.39	1.41	2.93	1.04	1.31	1.3	1.25	1.38
CAAACTAGGTCAAAGGACAGTGAAAGGCGACGTA	3.9	3.01	0.388	2.12	0.744	5.51	10.3	8.88	8.82	10.4	8	8.6	4.51	2.88	1.45	0.371	2.48	0.774	3.99
AGATGTAGGTTAGGGTCATTCAGAAAGTAGGGAA	5.03	3.88	1.53	4.56	2.05	5.24	7.27	6.27	3.83	5.81	5.84	6.36	2.37	3.93	4.39	3.03	5.13	3.23	3.39
ATATGTAGGTTAGGGTCATTCGGAAAGTAGGGAA	5.03	4.43	1.22	4.4	1.67	5.83	7.56	6.42	4.48	6.36	6.55	6.85	4.65	3.85	4.53	1.88	4.88	2.27	3.43
ATATGTAGGGTAGGGTCATTCAGAAAGTAGGGAA	4.09	4.09	2.32	5.19	4.59	5.28	7.32	5.53	3.19	4.91	6.28	5.96	4.11	2.93	4.39	2.67	4.44	2.33	3.21
CGAACTAGGTCACCAGGACTGTGAAGAGGTTGGA	4.32	2.55	-0.155	1.59	-0.403	5.08	8.54	6.81	4.45	6.79	8.46	8.71	1.86	3.94	1.55	-0.354	2.79	0.25	4.27
ATATGTAGGTTAGGGTCATTCAAAAAGTAGGGAA	4.97	4.06	1.57	4.59	1.42	5.83	7.96	7.02	4.85	6.73	6.37	6.88	2.24	2.6	4.47	2.2	5.13	2.37	3.59
CGAACTAGGTCAATGGACAGTGAAAGGCGACGTA	3.01	1.85	-0.266	1.17	-0.604	4.39	6.92	6.17	3.76	5.61	7.65	7.92	4.35	2.53	0.477	-0.177	1.18	0.235	3.51
ATATGTAGGTTAGAGTCATTCAGAAAGTAGGGAA	0.573	1.04	0.277	1.02	0.605	2.75	4.27	4.03	1.69	3.08	6.33	6.41	1.55	1.2	0.349	0.624	0.989	1.78	1.02
ATATGTAGGTAAGGGTCATTCAGAAAGTAGGGAA	4.33	4.17	1.56	4.24	1.45	5.52	7.89	6.82	4.58	6.85	5.88	6.35	2.93	3.52	3.78	1.25	4.55	2.02	3.61
CGAATTAGGTCACCAGGACAGTGAAGAGGTTGGA	4.43	2.73	0.379	2.04	-0.0787	5.25	8.25	6.75	4.82	6.53	8.17	8.71	2.04	2.36	1.78	0.578	2.92	0.711	4.52
CGAACTAGGTCAAAGTACAGTGAAAGGCGACGTA	4.69	3.09	0.303	2.45	0.12	5.46	9.58	7.61	7.01	8.33	7.91	8.47	3.06	1.65	1.58	-0.31	2.5	-0.202	3.84
CGAACTAGGTCACCAGTACAGTGAAGAGGTTGGA	3.77	2.35	0.174	1.82	0.0155	4.77	8.77	7.17	5.27	6.88	8.41	8.76	1.75	2.54	1.59	-0.139	2.65	0.527	3.98
CGAAATAGGTCAAAGGACAGTGAAAGGCGACGTA	6.11	4.45	0.474	3.47	0.71	5.96	9.28	8.26	7.99	8.72	7.36	7.35	0.994	2.41	2.34	-0.0747	3.92	0.491	4.49
CGAACTAGGTCACCAGGGCAGTGAAGAGGTTGGA	3.67	2.48	0.0109	1.52	-0.639	5.2	8.69	6.86	4.52	6.42	8.17	8.88	0.642	1.95	1.7	-0.014	2.53	0.458	4.22
ATATGTAGGTTAGGCTCATTCAGAAAGTAGGGAA	-0.281	-0.0164	-0.0399	0.129	0.223	2.21	2.96	2.43	0.952	1.84	6.49	5.75	1.4	0.501	-0.124	0.16	-0.184	0.657	0.339
CGAACTGGGTCACCAGGACAGTGAAGAGGTTGGA	3.32	1.63	-0.247	1.24	-0.906	4.99	8.62	6.73	4.52	6.31	7.66	8.73	1.6	1.47	1.55	-0.358	2.52	-0.049	3.73
CGAACTAGGTCAGAGGACAGTGAAAGGCGACGTA	1.21	0.781	-0.404	0.187	-0.968	3.61	8.37	6.52	6.22	7.35	7.39	7.68	-0.191	1.33	0.248	-0.238	0.823	-0.0193	3.36
ATATGTAGGTGAGGGTCATTCAGAAAGTAGGGAA	3.06	2.59	1.02	3.43	1.43	5.07	7.86	6.55	4.94	6.5	7.49	7.69	2.2	2.51	3.02	1.81	3.81	2	2.97
CGATCTAGGTCACCAGGACAGTGAAGAGGTTGGA	3.81	2.39	0.00222	1.59	-0.455	4.81	8.42	6.67	4.33	6.26	8.32	8.59	0.925	1.88	1.46	-0.089	2.44	-0.0617	4.03
CGAACTAGGTCAAAGAACAGTGAAAGGCGACGTA	3.3	1.96	-0.252	1.43	-0.259	4.66	8.35	7.08	5.63	7.35	7.89	8.03	1.2	0.602	0.752	-0.206	1.51	-0.184	3.58
ATATGTAGGTTAGGGTCATTCAGAAAGTAGGGAA	5.09	4.43	1.52	4.66	1.62	5.61	7.97	6.68	4.41	6.43	6.61	6.95	3.49	3.86	4.66	2.12	5.52	2.73	3.34
ATATGTAGATTAGGGTCATTCAGAAAGTAGGGAA	4.07	3.39	0.828	4.21	1.27	4.91	3.51	3.48	1.4	2.69	1.94	2.96	1.38	2.2	3.84	1.24	4.48	1.28	2.92
CGAACTAGGTCAAAGGACAGGGAAAGGCGACGTA	4.04	2.31	-0.139	1.77	-0.371	5.35	10.4	8.79	8.45	9.16	7.68	8.19	4.37	2.31	0.895	-0.253	2.37	0.0193	3.9
CGAACTAGGTCACCAGGACAGTGCAGAGGTTGGA	4.04	2.7	0.199	1.76	-0.667	5.21	8.59	6.83	4.82	6.44	8.28	8.75	0.713	2.02	1.73	0.15	2.58	0.578	4.14
CGAACTAGGTCAAAGGAAAGTGAAAGGCGACGTA	3.12	1.88	-0.168	1.2	-0.265	4.7	8.32	7.07	5.62	7.13	7.92	8.23	1.64	0.636	0.854	-0.0237	1.65	0.526	3.55
CGAACTAGGGCAAAGGACAGTGAAAGGCGACGTA	-0.161	-0.272	-0.336	-0.481	-1.45	3.45	9.04	7.51	8.13	8.74	7.08	6.68	0.104	0.584	-0.478	-0.625	-0.393	-0.727	2
CGAACTAGGTCAAATGACAGTGAAAGGCGACGTA	4.96	3.06	0.264	2.29	0.271	5.2	8.2	6.78	5.35	7.38	7.89	8.48	2.82	2.37	1.34	0.00572	2.23	0.892	4.02
ATATGTAGGTTAGGGTCATTTAGAAAGTAGGGAA	4.85	3.93	1.62	4.59	1.67	5.67	7.69	6.54	4.42	6.23	6.56	6.66	2.64	3.47	4.23	1.89	4.82	1.85	3.33
CGAACTACGTCAAAGGACAGTGAAAGGCGACGTA	-0.5	-0.431	-0.3	-0.675	-0.597	0.0872	1.15	1.53	0.179	1.25	-0.332	-0.152	-0.567	-0.204	-0.445	-0.202	-0.353	-0.431	1.14
